In PubChem BioAssay (Tox21):
Several values for one entry are separate records, joined by “and”; a condition that tells them apart may be missing. Equal values may be shown once. Inconclusive results are not listed. Where a call stands in place of a potency, no number is given. A number with no mark means an inactive call. Activity calls are given as the source filed them. Calls come from the whole dose curve; as a rule, active = well fitted cell-killing curve with a large enough effect in the repeat runs; inconclusive = weak or mixed curves, or effect the other way; inactive = flat fitted curve, though single readings scatter.

Columns and labels:
[1] = cAMP Responsive Elements (CRE) small molecule antagonists, cell-based qHTS assay: qHTS cell viability counter screen (AID 2060913); note: nearly all actives have a fitted effect of over 40% in size
Method in brief: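 Viability of NKH477-stimulated (0.25 uM final) CRE-bla HEK293T cells is measured by CellTiter-Glo luminescence following 3 hrs compound exposure at 37 C.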

[2] = cAMP Responsive Elements (CRE) small molecule agonists, cell-based qHTS assay: qHTS cell viability counter screen (AID 2060914);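 note: viability read after 3 h of compound exposure; nearly all actives have a fitted effect of over 50% in size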
Method in brief: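 HEK 293T CRE-bla; DMEM + 10% dialyzed FBS, 25 mM HEPES; 18 h pre-incubation; compound 3 h, 37 °C/5% CO2; CellTiter-Glo added after reporter read; luminescence after 30 min RT.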
Potency is the fitted concentration of half-maximal effect.

Compound	Potency [1]	Potency [2]	viability change, negative = cytotoxic [1]	activity change, negative = cytotoxicity [2]
CCC(O)OC(O)CC (stereo not given)	inactive	inactive		
CCCc1cc(C(N)=S)ccn1	inactive	inactive		
CC(=O)OC/C=C/c1ccccc1	inactive	inactive		
C[N+]1(C)CCCC(OC(=O)C(O)(c2ccccc2)c2ccccc2)C1 (stereo not given)	inactive	inactive		
CCCCCCCCCCCCCCCCCBr			1.85% [at 18.9 µM]	1.37% [at 18.9 µM]
CC1(C)O[C@@H]2C[C@H]3[C@@H]4C[C@H](F)C5=CC(=O)CC[C@]5(C)[C@H]4[C@@H](O)C[C@]3(C)[C@]2(C(=O)CO)O1	inactive	inactive		
CCCCCC=O	inactive	inactive		
CCCCCCCCCCCCCC(=O)O	inactive	inactive		
COP(=O)(OC)OC(c1ccc(Cl)cc1)P(=O)(OC)OC (stereo not given)	inactive	inactive		
O=C1CC(c2ccc(Cl)cc2)CC(=O)N1	inactive	inactive		
Nc1ncn([C@H]2C[C@H](O)[C@@H](CO)O2)c(=O)n1	inactive	inactive		
CCC(O)CO (stereo not given)	inactive	inactive		
C[C@H](CN1CCCC1)C(=O)c1ccc(C(F)(F)F)cc1	inactive	inactive		
CCCCOc1ccc(OCCCN2CCOCC2)cc1	inactive	inactive		
COc1cc(C(=O)N2CCOCC2)cc(OC)c1OC	inactive	inactive		
O=C(CCCN1CCN(c2ccc(F)cc2)CC1)NC1c2ccccc2CSc2ccccc21 (stereo not given)	inactive	inactive		
Cc1ccc(CO)cc1	inactive	inactive		
OCCCS	inactive	inactive		
CCCC(=O)OCCc1ccccc1	inactive	inactive		
CCN(CC)c1cccc(C)c1	inactive	inactive		
Nc1cccc2c(=O)[nH][nH]c(=O)c12	inactive	inactive		
NS(=O)(=O)c1cc2c(cc1C(F)(F)F)NC(Cc1ccccc1)NS2(=O)=O (stereo not given)	inactive	inactive		
CCOC(OCC)C(=O)c1ccccc1	inactive	inactive		
CCOc1ccccc1O	inactive	inactive		
COC(=O)C1CCC(C(=O)OC)CC1 (stereo not given)	inactive	inactive		
O=S(=O)(O)c1ccc(Cl)cc1	inactive	inactive		
C=C(C)OC(C)=O	inactive	inactive		
NCCO	inactive	inactive		

Compound	Potency [1]	Potency [2]	viability change, negative = cytotoxic [1]	activity change, negative = cytotoxicity [2]
CC(C)Oc1ccc2c(=O)c(-c3ccccc3)coc2c1	inactive	inactive		
CCCCC(=O)N(C)C	inactive	inactive		
Cc1ccc(S(=O)(=O)N=C=O)cc1	inactive	inactive		
NC(N)=S	inactive	inactive		
O=C1OC(=O)c2cc(Oc3ccc4c(c3)C(=O)OC4=O)ccc21	inactive	inactive		
CCCCCCCCOc1ccc(C(=O)O)cc1	inactive	inactive		
CC(C)S	inactive	inactive		
CC(=O)O[C@@H]1C[C@@H]2CC[C@@]1(C)C2(C)C	inactive	inactive		
CCOCCn1c(C2CCN(CCc3ccc(C(C)(C)C(=O)O)cc3)CC2)nc2ccccc21	inactive	inactive		
CC(C)C(=O)OCCOc1ccccc1	inactive	inactive		
Cc1cc(N)c2cc(NC(=O)Nc3ccc4nc(C)cc(N)c4c3)ccc2n1	inactive	inactive		
C1COCCO1	inactive	inactive		
CCC(C)S (stereo not given)			3.82% [at 3.27 µM]	5.15% [at 3.27 µM]
Cc1c(C(=O)NN2CCCCC2)nn(-c2ccc(Cl)cc2Cl)c1-c1ccc(Cl)cc1	inactive	inactive		
Nc1ccncc1N	inactive	inactive		
Brc1cc2ccccc2c2ccccc12	inactive	inactive		
C[n+]1ccn(CCO)c1	inactive	inactive		
CCCCCCCCCCCCCC[N+](C)(C)C	52.7 µM (active) and 48.5 µM (active)	52.7 µM (active)		
Cc1cc(CC(=O)O)c(C)n1-c1ccc(Cl)cc1	inactive	inactive		
COCN(COC)c1nc(N(COC)COC)nc(N(COC)COC)n1	inactive	inactive		
COc1cc2c(Nc3ccc(Br)cc3F)ncnc2cc1OCC1CCN(C)CC1	inactive	inactive		
CN1CCC(Nc2ncc3ncnc(Nc4ccc(F)c(Cl)c4)c3n2)CC1	inactive	inactive		
OCC(O)CO	inactive	inactive		
O=C1O[C@H]([C@H](O)CO)C(O)=C1O	inactive	inactive		
CCOC(=O)c1ccccc1	inactive	inactive		
N#CCC(=O)O	inactive	inactive		
c1cc2ccc3ccc4ccc5cccc6c(c1)c2c3c4c56			18.5% [at 3.27 µM]	-0.0627% [at 3.27 µM]
